Laboratory results reported in ChEMBL document CHEMBL3988442, “University of Dundee, Small-Polar-MMV Screening Library” (2021).
For some of these results: Measured potencies and affinities stand elsewhere.

Key:
[1] = biological target: T1, Methionyl-tRNA synthetase, putative (Leishmania donovani (strain BPK282A1)) (UniProt E9BF75); assay: Leishmania donovani Methionine tRNA synthetase (LdMetRS):v7. Dose response assay; type: functional; set-up: conc 80 nM, time 150 minutes
T1 sequence (whole entry): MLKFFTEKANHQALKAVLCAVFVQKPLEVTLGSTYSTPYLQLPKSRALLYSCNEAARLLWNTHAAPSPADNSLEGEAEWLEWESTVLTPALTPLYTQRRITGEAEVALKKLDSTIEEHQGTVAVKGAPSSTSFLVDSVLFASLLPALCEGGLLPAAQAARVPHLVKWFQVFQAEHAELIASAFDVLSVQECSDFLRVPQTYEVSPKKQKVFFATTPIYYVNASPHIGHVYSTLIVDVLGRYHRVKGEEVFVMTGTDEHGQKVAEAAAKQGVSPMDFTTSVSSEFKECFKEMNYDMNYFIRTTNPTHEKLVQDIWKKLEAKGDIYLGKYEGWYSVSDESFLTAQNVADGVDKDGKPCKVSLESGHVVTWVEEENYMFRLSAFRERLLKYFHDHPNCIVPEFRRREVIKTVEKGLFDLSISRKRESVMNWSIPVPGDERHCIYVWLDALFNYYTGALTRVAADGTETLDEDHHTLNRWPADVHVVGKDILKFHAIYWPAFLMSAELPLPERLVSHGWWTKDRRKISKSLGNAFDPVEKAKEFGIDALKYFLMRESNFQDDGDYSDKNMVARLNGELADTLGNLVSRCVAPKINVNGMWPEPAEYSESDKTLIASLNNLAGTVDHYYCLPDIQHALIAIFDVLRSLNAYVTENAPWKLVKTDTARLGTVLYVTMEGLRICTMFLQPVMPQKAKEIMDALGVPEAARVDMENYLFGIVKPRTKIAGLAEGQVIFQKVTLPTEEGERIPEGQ

[2] = biological target: Protein translocase subunit SecA (Escherichia coli (strain K12)) (UniProt P10408); assay: Assay to Identify E. coli SecA ATPase Inhibitors; type: functional; set-up: scale not given: direction of the effect not stated beside the values; settings: 30 µM
Chain of Protein translocase subunit SecA (Escherichia coli (strain K12)) (P10408 whole entry): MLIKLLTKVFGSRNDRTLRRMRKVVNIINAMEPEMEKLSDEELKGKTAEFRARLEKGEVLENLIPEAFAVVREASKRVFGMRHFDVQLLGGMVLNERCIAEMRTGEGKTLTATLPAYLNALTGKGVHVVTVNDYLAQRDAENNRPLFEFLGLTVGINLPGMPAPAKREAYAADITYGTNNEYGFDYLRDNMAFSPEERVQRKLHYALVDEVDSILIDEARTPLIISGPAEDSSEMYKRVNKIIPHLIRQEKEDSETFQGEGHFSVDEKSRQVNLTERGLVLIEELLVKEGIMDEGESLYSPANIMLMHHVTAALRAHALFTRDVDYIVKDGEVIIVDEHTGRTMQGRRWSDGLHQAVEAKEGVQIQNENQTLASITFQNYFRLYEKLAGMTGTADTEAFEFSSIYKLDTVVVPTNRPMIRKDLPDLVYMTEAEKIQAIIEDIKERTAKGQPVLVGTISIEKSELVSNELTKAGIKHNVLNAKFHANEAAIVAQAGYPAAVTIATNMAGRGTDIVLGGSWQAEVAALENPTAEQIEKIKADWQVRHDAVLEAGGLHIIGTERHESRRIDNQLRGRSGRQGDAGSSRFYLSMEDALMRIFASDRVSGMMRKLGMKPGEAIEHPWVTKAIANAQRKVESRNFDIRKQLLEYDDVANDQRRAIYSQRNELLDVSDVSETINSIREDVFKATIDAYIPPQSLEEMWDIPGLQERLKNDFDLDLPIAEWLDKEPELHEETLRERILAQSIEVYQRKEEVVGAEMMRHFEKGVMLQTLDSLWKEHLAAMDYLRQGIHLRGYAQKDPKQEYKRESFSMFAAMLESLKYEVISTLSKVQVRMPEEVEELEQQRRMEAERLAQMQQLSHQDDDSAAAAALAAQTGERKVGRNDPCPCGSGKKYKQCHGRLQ

[3] = biological target: T2, Ubiquitin-activating enzyme e1, putative (Leishmania donovani (strain BPK282A1)) (UniProt E9BSI1); assay: Leishmania donovani Ubiquitin Activating Enzyme (LdE1); type: functional; set-up: scale not given: direction of the effect not stated beside the values; settings: 30 µM
T2 sequence (whole entry): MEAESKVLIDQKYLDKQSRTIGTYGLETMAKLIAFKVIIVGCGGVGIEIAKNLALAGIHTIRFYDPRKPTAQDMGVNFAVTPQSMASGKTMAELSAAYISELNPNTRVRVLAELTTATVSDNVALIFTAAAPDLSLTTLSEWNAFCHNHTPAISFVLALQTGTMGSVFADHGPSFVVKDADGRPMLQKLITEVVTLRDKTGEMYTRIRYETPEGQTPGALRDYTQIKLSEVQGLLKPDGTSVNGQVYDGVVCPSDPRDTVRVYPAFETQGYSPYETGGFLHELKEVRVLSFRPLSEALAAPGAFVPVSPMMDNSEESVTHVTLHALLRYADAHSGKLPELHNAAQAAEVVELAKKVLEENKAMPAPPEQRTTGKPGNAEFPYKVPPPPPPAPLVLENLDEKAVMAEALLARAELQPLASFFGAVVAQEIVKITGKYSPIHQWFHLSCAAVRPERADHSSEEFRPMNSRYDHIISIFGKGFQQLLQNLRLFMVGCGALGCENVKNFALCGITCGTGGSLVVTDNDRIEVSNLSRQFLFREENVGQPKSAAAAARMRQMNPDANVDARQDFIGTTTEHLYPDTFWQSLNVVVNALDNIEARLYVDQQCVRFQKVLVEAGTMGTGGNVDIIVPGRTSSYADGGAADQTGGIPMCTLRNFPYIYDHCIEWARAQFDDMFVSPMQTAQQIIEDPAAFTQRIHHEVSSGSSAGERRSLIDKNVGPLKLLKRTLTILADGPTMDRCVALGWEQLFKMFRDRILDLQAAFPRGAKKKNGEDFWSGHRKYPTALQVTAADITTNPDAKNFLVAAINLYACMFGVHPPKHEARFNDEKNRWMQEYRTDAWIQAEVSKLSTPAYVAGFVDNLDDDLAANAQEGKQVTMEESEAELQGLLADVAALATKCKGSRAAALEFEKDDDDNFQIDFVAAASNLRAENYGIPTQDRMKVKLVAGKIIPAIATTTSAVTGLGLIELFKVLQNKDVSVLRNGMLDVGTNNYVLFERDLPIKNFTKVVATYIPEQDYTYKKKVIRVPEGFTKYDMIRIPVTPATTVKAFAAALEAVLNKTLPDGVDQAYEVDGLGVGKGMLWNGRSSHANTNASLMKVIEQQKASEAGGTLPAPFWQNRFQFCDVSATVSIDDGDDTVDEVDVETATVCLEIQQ

[4] = biological target: AMP-activated protein kinase, AMPK (Homo sapiens) (UniProt P54646+O43741+P54619+Q9UGJ0+Q9Y478+Q13131+Q9UGI9); assay: AMP-dependent Kinase enzyme assay. An in vitro enzyme assay that detects ADP turnover that is directly proportional to AMPK activity. This uses naive AMPK that is activated during the assay with MK-8722; type: functional; set-up: scale not given: direction of the effect not stated beside the values; settings: 30 µM
[5] = biological target: Sialic acid-binding Ig-like lectin 9 (Homo sapiens) (UniProt Q9Y336); assay: Hs-Siglec9 ALPHAscreen SOP 20170721; set-up: scale not given: direction of the effect not stated beside the values; settings: 10 µM
Chain of Sialic acid-binding Ig-like lectin 9 (Homo sapiens) (Q9Y336 whole entry): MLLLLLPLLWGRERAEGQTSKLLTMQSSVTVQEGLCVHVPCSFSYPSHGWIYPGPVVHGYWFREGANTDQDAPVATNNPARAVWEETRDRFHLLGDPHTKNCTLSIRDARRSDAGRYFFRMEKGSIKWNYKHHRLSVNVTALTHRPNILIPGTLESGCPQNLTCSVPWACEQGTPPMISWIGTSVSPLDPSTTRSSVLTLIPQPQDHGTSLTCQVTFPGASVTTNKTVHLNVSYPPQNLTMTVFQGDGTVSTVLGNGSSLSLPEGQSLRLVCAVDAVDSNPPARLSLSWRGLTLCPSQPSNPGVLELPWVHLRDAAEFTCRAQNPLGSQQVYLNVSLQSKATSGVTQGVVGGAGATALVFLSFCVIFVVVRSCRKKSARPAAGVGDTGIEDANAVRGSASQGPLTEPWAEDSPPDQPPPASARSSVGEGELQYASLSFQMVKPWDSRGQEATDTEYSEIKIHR

Trypanosoma cruzi = assay: Trypanosoma cruzi phosphomannomutase and mannose-1-phosphate guanylyltransferase assay; type: functional; set-up: scale not given: direction of the effect not stated beside the values; settings: 10 µM
[6] = biological target: T3, Arginase-2, mitochondrial (Homo sapiens) (UniProt P78540); assay: in vitro enzyme assay to detect the production of urea directly proportional to the activity of Arginase II; type: functional; set-up: scale not given: in the data most compounds retested in dose-response had high values; settings: 33.3 µM
T3 sequence (whole entry): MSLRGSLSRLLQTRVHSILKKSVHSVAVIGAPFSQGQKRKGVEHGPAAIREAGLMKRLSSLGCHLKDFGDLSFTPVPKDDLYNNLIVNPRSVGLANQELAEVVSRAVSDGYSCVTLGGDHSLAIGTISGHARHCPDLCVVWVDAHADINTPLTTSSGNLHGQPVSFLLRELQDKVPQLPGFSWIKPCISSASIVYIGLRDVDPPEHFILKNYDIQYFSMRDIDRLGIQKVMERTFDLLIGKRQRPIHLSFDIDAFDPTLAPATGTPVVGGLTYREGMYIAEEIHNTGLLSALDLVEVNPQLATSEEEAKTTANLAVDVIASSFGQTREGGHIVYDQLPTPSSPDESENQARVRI

[7] = biological target: T4, Proteasome subunit beta (Trypanosoma cruzi) (UniProt O96673); assay: Trypanosoma cruzi proteasome chymotrypsin-like activity (TcProtChymo) assay.; type: functional; set-up: scale not given: in the data most compounds retested in dose-response had high values; settings: 9.37 µM
T4 sequence (whole entry): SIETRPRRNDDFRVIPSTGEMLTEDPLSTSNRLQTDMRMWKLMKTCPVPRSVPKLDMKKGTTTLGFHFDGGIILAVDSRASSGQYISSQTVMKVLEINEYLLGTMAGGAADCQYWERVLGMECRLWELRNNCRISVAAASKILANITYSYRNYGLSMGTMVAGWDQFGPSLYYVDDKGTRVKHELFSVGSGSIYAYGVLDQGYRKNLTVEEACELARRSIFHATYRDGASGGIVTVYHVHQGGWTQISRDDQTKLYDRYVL

Homo sapiens = species: Homo sapiens; assay: To identify inhibition of the IFN signalling (Jak-Stat) pathway via expression of an eGFP reporter gene under the control of an IFN-stimulated response element (ISRE) containing MxA promoter.; type: functional; set-up: scale not given: direction of the effect not stated beside the values; settings: 30 µM
[8] = biological target: T5, Tyrosyl-tRNA synthetase, putative (Trypanosoma cruzi (strain CL Brener)) (UniProt Q4DSP6); assay: Trypanosoma cruzi tyrosyl tRNA synthetase (TcYRS) _High Tyrosine SOP; type: functional; set-up: scale not given: in the data most compounds retested in dose-response had high values; settings: 30 µM
T5 sequence (whole entry): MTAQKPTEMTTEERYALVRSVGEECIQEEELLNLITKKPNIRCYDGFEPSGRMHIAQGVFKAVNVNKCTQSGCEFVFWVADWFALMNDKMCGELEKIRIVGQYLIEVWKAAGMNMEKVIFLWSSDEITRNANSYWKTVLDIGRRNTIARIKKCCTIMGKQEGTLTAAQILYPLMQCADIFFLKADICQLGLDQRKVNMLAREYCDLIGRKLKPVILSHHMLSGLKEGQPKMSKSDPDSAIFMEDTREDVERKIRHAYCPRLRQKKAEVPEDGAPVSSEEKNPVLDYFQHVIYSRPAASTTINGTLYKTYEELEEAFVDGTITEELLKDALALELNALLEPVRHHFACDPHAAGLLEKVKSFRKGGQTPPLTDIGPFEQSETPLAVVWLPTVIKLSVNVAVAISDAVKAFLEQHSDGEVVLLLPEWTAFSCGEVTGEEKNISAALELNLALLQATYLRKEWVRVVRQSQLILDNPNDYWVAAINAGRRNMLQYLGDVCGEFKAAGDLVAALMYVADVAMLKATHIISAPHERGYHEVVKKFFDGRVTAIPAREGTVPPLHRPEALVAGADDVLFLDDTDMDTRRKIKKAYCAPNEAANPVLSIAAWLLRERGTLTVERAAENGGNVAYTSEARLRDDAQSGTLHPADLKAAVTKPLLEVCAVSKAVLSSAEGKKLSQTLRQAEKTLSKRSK

[9] = biological target: T5, Tyrosyl-tRNA synthetase, putative (Trypanosoma cruzi (strain CL Brener)); assay: Trypanosoma cruzi tyrosyl tRNA synthetase (TcYRS) SOP; type: functional; set-up: scale not given: direction of the effect not stated beside the values; settings: 30 µM
[10] = biological target: Chromo domain-containing protein 1 (Saccharomyces cerevisiae (strain ATCC 204508 / S288c) (Baker's yeast)) (UniProt P32657); assay: ScCHD-1 Enzyme Inhibition Assay; type: functional; set-up: scale not given: in the data most compounds retested in dose-response had high values; settings: 30 µM
Chain of Chromo domain-containing protein 1 (Saccharomyces cerevisiae (strain ATCC 204508 / S288c) (Baker's yeast)) (P32657 whole entry, the tested form may be a part): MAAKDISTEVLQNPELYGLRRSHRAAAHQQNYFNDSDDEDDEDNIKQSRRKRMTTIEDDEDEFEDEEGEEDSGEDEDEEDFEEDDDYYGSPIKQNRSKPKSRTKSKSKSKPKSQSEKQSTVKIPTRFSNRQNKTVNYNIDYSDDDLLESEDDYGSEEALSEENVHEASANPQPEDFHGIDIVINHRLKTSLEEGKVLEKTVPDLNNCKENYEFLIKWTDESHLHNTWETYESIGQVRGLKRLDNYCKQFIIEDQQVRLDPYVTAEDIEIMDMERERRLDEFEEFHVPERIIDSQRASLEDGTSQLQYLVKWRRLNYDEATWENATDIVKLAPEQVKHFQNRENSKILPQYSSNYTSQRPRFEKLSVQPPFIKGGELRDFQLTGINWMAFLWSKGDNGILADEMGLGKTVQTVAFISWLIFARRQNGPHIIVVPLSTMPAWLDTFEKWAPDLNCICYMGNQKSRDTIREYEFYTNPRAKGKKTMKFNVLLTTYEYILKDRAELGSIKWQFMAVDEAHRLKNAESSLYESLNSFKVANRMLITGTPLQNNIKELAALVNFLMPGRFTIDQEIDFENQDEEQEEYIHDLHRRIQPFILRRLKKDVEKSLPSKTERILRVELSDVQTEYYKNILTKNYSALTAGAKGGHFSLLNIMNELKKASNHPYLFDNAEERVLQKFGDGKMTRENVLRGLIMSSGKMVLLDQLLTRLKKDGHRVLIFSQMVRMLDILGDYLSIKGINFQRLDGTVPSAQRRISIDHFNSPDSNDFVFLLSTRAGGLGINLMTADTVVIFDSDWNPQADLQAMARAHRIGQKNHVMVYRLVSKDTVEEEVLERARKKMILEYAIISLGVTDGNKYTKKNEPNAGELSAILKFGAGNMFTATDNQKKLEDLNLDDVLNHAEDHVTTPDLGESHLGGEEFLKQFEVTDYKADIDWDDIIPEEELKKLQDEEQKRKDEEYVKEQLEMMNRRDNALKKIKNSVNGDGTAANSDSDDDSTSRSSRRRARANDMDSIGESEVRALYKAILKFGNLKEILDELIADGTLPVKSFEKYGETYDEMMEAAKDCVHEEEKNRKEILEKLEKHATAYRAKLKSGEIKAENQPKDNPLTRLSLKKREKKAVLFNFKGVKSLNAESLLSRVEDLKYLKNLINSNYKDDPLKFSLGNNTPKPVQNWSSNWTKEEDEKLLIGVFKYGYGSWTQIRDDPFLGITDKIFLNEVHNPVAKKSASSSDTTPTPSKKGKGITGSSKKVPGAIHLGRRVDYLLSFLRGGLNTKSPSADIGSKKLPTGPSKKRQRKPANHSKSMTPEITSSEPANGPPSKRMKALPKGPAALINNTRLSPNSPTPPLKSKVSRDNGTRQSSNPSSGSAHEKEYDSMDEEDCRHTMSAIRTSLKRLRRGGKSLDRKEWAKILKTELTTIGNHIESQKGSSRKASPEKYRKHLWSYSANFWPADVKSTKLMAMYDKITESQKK

## Cc1nc(N2CCCCC2)ncc1-c1cc(O)[nH]n1
[1]; MAX_EFFECT 13.62007168
  PXC50: < 4
[1]; MAX_EFFECT 16.42743222
  PXC50: < 4
[1]; MAX_EFFECT 31.28598848
  PXC50: < 4
[1]; MAX_EFFECT 33.33333333
  PXC50: < 4
[1]; MAX_EFFECT 39.9339934
  PXC50: < 4
[2]
  Percent Effect: -5.23%
[3]
  Percent Effect: 1.33%
[4]
  Percent Effect: 13%
[5]
  Percent Effect: 8.28%
Trypanosoma cruzi
  Percent Effect: 1.18%
[6]
  Percent Effect: -8.28%
[7]
  Percent Effect: 6.65%
Homo sapiens
  Percent Effect: -20%
[8]
  Percent Effect: 5.29%
[9]
  Percent Effect: 7.69%
[10]
  Percent Effect: -1.87%

## CCN(CCN(C)C)c1nc(CCN)nc2sc(C)c(C)c12
[1]; BOTTOM 1.153434253, HILLSLOPE 1.801290913, MAX_EFFECT 65.59139785, TOP 100.0
  PXC50: 4.17
[1]; BOTTOM 3.323089956, HILLSLOPE 2.865245269, MAX_EFFECT 53.13531353, TOP 100.0
  PXC50: 4.01
[1]; BOTTOM 7.056148009, HILLSLOPE 0.845689164, MAX_EFFECT 65.90909091, TOP 100.0
  PXC50: 4.25
[1]; BOTTOM 9.733141468, HILLSLOPE 1.108067768, MAX_EFFECT 69.89795918, TOP 94.34728341
  PXC50: 4.35
[1]; BOTTOM -2.908093481, HILLSLOPE 0.556623138, MAX_EFFECT 55.79710145, TOP 100.0
  PXC50: 4.03

## CCc1ccc(-c2cc(C(F)(F)F)nc(N3CCC(N)CC3)n2)cc1
[1]; BOTTOM 0.706388919, HILLSLOPE 2.15610203, MAX_EFFECT 103.8387716, TOP 100.0
  PXC50: 4.56
[1]; BOTTOM 1.827311561, HILLSLOPE 2.684909792, MAX_EFFECT 98.40510367, TOP 100.0
  PXC50: 4.35
[1]; BOTTOM 4.066049008, HILLSLOPE 2.434171465, MAX_EFFECT 89.60138648, TOP 100.0
  PXC50: 4.34
[1]; BOTTOM 4.927859372, HILLSLOPE 1.513560957, MAX_EFFECT 87.5, TOP 100.0
  PXC50: 4.46
[1]; BOTTOM -3.243969643, HILLSLOPE 5.145586142, MAX_EFFECT 85.90604027, TOP 95.73252463
  PXC50: 4.19

## FC1(F)CCN(Cc2cccnc2)CC12CCN(c1ccccc1)C2 (stereo unspecified)
[1]; BOTTOM -4.019199092, HILLSLOPE 0.87851595, MAX_EFFECT 63.88888889, TOP 104.3685566
  PXC50: 4.25
[1]; BOTTOM -4.110370477, HILLSLOPE 0.854311737, MAX_EFFECT 59.79202773, TOP 100.0
  PXC50: 4.27
[1]; BOTTOM -6.339797733, HILLSLOPE 0.853335904, MAX_EFFECT 59.06040268, TOP 100.0
  PXC50: 4.22
[1]; MAX_EFFECT 7.101727447
  PXC50: < 4
[1]; MAX_EFFECT 13.23763955
  PXC50: < 4
